# Experimental data from PubChem BioAssay (NCATS).
# Values joined by “and” are separate entries in the source; they are usually repeats but may differ in a detail not shown here. Equal entries are not always repeated. Results filed as inconclusive are left out. Active and inactive are the calls of the source. Calls follow the shape of the dose curve; as a rule, active = well fitted activation curve with a large enough effect; inconclusive = small, poorly fitted or top-dose-only effect; inactive = no such curve, though single readings can be large or run the other way.
# Biological target: Cellular tumor antigen p53 (Homo sapiens) (UniProt P04637)
# Assay: Primary qHTS for small molecule compounds that upregulate eGFP-tagged delta133p53alpha (in N-terminal) cells. (AID 2060322); also: nearly all actives have a fitted effect of over 75% in size;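 as to activation: cells pre-induced with doxycycline then dosed without doxycycline; series mostly up to about 56 µM; 0% = DMSO vehicle and 100% = reference activator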
# Conditions: NCI-H358 eGFP-delta133p53alpha fluorescence, 24 h; activation: active compounds read high
# Procedure, shortened: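 NCI-H358 cells pre-induced 24 h with 10 ng/ml doxycycline for eGFP-delta133p53alpha, plated dox-free and exposed 24 h at 37C to titrated compounds. Fixed, Hoechst-stained; gated GFP peak intensity by laser scanning cytometry, normalized to DMSO (0%) and 57.5 uM 5-azacytidine (100%).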
# Potency is read from the fitted curve at half-maximal effect.
# Sequence of Cellular tumor antigen p53 (Homo sapiens) (P04637 whole entry, looked up): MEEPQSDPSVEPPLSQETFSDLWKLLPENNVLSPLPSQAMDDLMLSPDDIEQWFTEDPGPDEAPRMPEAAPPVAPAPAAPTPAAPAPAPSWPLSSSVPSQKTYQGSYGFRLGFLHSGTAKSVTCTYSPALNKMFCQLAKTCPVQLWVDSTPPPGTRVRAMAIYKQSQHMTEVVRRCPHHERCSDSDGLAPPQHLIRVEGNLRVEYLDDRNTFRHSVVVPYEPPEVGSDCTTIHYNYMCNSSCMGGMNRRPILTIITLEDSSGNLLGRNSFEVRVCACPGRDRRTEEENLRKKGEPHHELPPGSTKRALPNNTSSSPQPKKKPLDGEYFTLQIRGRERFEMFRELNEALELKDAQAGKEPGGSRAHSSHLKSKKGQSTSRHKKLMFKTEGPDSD
SMILES,activation,Potency
O=C1C[C@@]2(C(=O)N1)C(=O)N(Cc1ccc(Br)cc1F)C(=O)c1cccn12,-11.7% (inactive),
CN(C)C/C=C/C(=O)Nc1ccc(C(=O)Nc2cccc(Nc3ncc(Cl)c(-c4c[nH]c5ccccc45)n3)c2)cc1,,269 nM (active) and 343 nM (active)
Nc1ccn(C2CO[C@H](CO)O2)c(=O)n1 (stereo not given in full),-4.75% (inactive),
CC(=O)Nc1cccc(-n2c(=O)n(C3CC3)c(=O)c3c(Nc4ccc(I)cc4F)n(C)c(=O)c(C)c32)c1,-5.24% (inactive) and -3.57% (inactive),
O=C(OCC1OC(Oc2ccc(O)cc2COC(=O)C2(O)C(O)CCC(=O)C2OC(=O)C2C=CCC2)C(OC(=O)C2C=CCC2)C(O)C1O)C1C=CCC1 (stereo not given),-3.05% (inactive),
COc1cc(O)cc(C)c1C(=O)OC1C(CO)OC(n2ccc(=O)[nH]c2=O)C1OC(C)=O (stereo not given),-6.11% (inactive),
COc1c(OCCCN2CCOCC2)ccc2c3n(c(=NC(=O)c4cnc(N)nc4)nc12)CCN3,8.4% (inactive) and -29.5% (inactive),
CC(C)n1nc(-c2ccc3oc(N)nc3c2)c2c(N)ncnc21,5.06% (inactive) and 13.4% (inactive),
CC12CCC3c4ccc(O)cc4CCC3C1CC(OC1OC(C(=O)O)C(O)C(O)C1O)C2O (stereo not given),-10.3% (inactive),
CO[C@@H](C)Cn1c(=O)n(C)c2cnc3ccc(-c4cncc(C(C)(C)O)c4)cc3c21,-10.7% (inactive),
Cc1nc(NC(=O)N2CCC[C@H]2C(N)=O)sc1-c1ccnc(C(C)(C)C(F)(F)F)c1,-25% (inactive),
C[C@@H](Oc1cc(-c2cnn(C3CCNCC3)c2)cnc1N)c1c(Cl)ccc(F)c1Cl,-17.6% (inactive),
COCCCc1sc(-c2ccccc2)nc1C(=O)Nc1ccccc1-c1nc2cc(CN3CCCC3)cnc2s1,-4.33% (inactive),
CC1C2=CC(=O)OC2(O)CC2C1CCC1C(C)(C)CCC(O)C21C (stereo not given),0.763% (inactive),
C=C1C2(CCC(=O)OC2(C)C)CC(OC(=O)/C(C)=C/C)C2(C)C13OC14C(=O)OC(C)(C(=O)C12C(=O)OC4C)C3OC(C)=O (stereo not given),-0.763% (inactive),
CC1=CC(=O)[C@]2(O[C@@H]3O[C@@H](C)[C@H](O)[C@@H](O)[C@H]3OC(=O)/C=C/c3ccccc3)C=CO[C@@H](O[C@@H]3O[C@H](CO)[C@@H](O)[C@H](O)[C@H]3O)[C@H]12,3.05% (inactive),
O=C(NOCC1CC1)c1ccc(F)c(F)c1Nc1ccc(I)cc1Cl,13% (inactive) and 35.6% (inactive) and 22.3% (inactive),
Cc1nc(NC(=O)N2CCCC2C(N)=O)sc1-c1ccnc(C(C)(C)C(F)(F)F)c1 (stereo not given),-0.893% (inactive),
CC(C)(C)c1nc(-c2cccc(NS(=O)(=O)c3c(F)cccc3F)c2F)c(-c2ccnc(N)n2)s1,,26.9 µM (active)
CC(=O)c1c(O)cc(O[C@@H]2O[C@H](CO)[C@@H](O)[C@H](O)[C@H]2O)cc1O,-8.04% (inactive),
Cc1ncc(NC(=O)c2ccc(CN3CCN(C)CC3)c(C(F)(F)F)c2)cc1Nc1nccc(-c2cccnc2)n1,,23.9 µM (active)
COC(=O)Nc1ccc(-c2nc(N3CCOCC3)c3cnn(C4CCN(Cc5cccnc5)CC4)c3n2)cc1,9.82% (inactive),
NC1(Cc2ccc(Cl)cc2)CCN(c2ncnc3[nH]ccc23)CC1,-4.16% (inactive) and 18.8% (inactive),
C[N+]1(C)[C@@H]2CC[C@H]1CC(OC(=O)C(O)c1ccccc1)C2 (stereo not given in full),13.7% (inactive),
Cn1cnc2c(F)c(Nc3ccc(Br)cc3Cl)c(C(=O)NOCCO)cc21,24.1% (inactive),
COc1ccc(C2(O)CCC(N3CC[C@@H](NC(=O)CNC(=O)c4cccc(C(F)(F)F)c4)C3)CC2)cn1 (stereo not given in full),19.6% (inactive),
Cn1nc(C(C)(C)C)cc1C(=O)N[C@@H](Cc1cccc(Cl)c1)C(=O)NCC#N,-7% (inactive),
CC(=O)OC[C@]1(O)[C@H]2[C@H](OC(=O)CC(C)C)OC=C(CO[C@@H]3O[C@H](CO)[C@@H](O)[C@H](O)[C@H]3O)[C@H]2C[C@@H]1O,-1.79% (inactive),
C=C1CC23CC(=O)C4C(CO)(CO)CCCC4(C)C2CCC1C3 (stereo not given),-3.05% (inactive),
CCCOc1ccc(CCc2nc3cc(-c4c(C)noc4C)ccc3n2CCN2CCOCC2)cc1,-35.8% (inactive),
